High-throughput results deposited in PubChem by Columbia University Molecular Screening Center.
An excerpt weighted towards active compounds, which were near 1% of everything screened.
E-sel TNF inh: E-selectin induction blockers in HUVEC – imaging, immunofluorescence, high content, primary screen; HUVEC TNFa-induced E-selectin immunofluorescence; inhibition, % at 2 µM; actives 0.71% (n = 120,000); AID 1246, 2008;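 active = inhibition above the batch mean plus 3 SD, and confirmed as a hit on visual image review, cut at about 43% in these data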;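 also: 0% = TNF-stimulated DMSO wells and 100% = unstimulated control wells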
VCAM1 TNFa inh: inhibitors of TNFa-induced VCAM1 expression, primary screen, imaging, HUVEC, TNFa stimulus, immunofluorescence | HUVEC TNFa-induced VCAM-1 immunofluorescence, high-content imaging | inhibition, % at 2 µM | actives 0.48% (n = 95,000);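 active = inhibition above the batch mean plus 3 SD, with images confirmed as a hit by eye, cut at about 37% in these data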;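 also: 0% = TNF-stimulated DMSO wells and 100% = unstimulated control wells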
cytoskel mod: modifiers of F-actin cytoskeleton organization, primary screen, imaging, HUVEC, phalloidin staining, high-content imaging | HUVEC TNFa F-actin phalloidin imaging | inhibition, % at 2 µM | actives 0.18% (n = 91,000);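 active = inhibition above the batch mean plus 3 SD and confirmed as a hit by visual image inspection, cut at about 30% in these data, passing the limit was not always enough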
TNFa cytotox: cytotoxicity in TNFa-stimulated HUVEC, primary screen, cytotoxicity control for VCAM1 expression modulator project, imaging, Hoechst nuclei count | HUVEC TNFalpha-stimulated, Hoechst cell count | cell count reduction, % at 2 µM | actives 0.17% (n = 93,000) | AID 848, 2007;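 active = cell count reduction exceeding the screen mean by over 5 SD, scaled to untreated wells per plate, cut at about 78% in these data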;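 also: cells counted after 24 h of TNF alpha exposure following the 1 h pretreatment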
An asterisk follows results filed as active; ? = inconclusive; nt = no result shown.

SMILES	E-sel TNF inh	VCAM1 TNFa inh	cytoskel mod	TNFa cytotox
O=C(CCc1ccccc1)NCCC1=CCCCC1	74.9*	nt	nt	nt
COc1ccc(S(=O)(=O)NC(CC(=O)NCc2ccco2)C(C)C)cc1 (stereo unspecified)	nt	?	?	100.0*
CN(C)S(=O)(=O)c1cccc(NC(=S)NCCCn2ccnc2)c1	10.5	nt	nt	nt
CCOc1ccc(-c2nnc3n2N=C(c2ccc(OC)cc2)CS3)cc1	nt	8.2	-18.8	-24.1
COC(=O)c1cc(COC(=O)c2ccc(OC)c(S(=O)(=O)N3CCCC3)c2)oc1C	nt	64.1	-53.5	95.8*
CCOC(=O)C1CCCN(c2ncnc3c2cnn3-c2ccc(Cl)cc2)C1 (stereo unspecified)	62.8*	-39.7	nt	-1.3
O=C(/C=C/Nc1ccc(F)cc1F)c1cccs1	-25.9	nt	nt	nt
CCOC(=O)Cc1csc(NC(=O)CN2C(=O)c3ccccc3S2(=O)=O)n1	96.0*	nt	nt	nt
COc1ccc2c(c1)C1CC(C)(NC(=O)C1S(=O)(=O)c1ccc(F)cc1)O2 (stereo unspecified)	76.5*	nt	nt	nt
COCCn1c(SCC(=O)c2ccc3c(c2)OCCO3)nnc1C(C)C	-10.5	14.4	-1.5	-6.2
O=c1[nH]c(-c2ccccn2)nc2sc(-c3ccccc3)cc12	-23.9	nt	nt	nt
CC(C)(O)C#Cc1ccc(CN2CCN(CCc3ccccc3)C(CCO)C2)s1 (stereo unspecified)	21.7	nt	nt	nt
O=C(NCCO)C(c1ccccc1)c1ccccc1	nt	91.2*	-26.2	89.9*
O=C(/C=C\Nc1cccc(F)c1)c1cccs1	70.2*	3.3	39.9	-30.6
O=C(NC(C(=O)c1ccccc1)N1CCOCC1)c1ccccc1 (stereo unspecified)	99.8*	nt	nt	nt
Cc1ccc(C(C)n2cc(C(=O)NCCN3CCN(C)CC3)nn2)cc1 (stereo unspecified)	71.2*	7.0	5.9	4.0
O=S(=O)(Nc1ccc(-n2cccc2)cc1)c1ccccc1	36.4	39.5*	-24.6	26.3
O=C(CN1CCN(Cc2ccccc2)CC1)N1CCCCCC1	-6.4	nt	nt	nt
O=C(O)/C=C/c1ccc2ccccc2n1	85.0*	3.4	-5.2	-5.9
COC(=O)c1cc2oc(C)cc2n1CC(=O)N1CCCc2ccccc21	71.4*	0.4	18.4	-23.3
c1csc(COc2ccccc2CNC2CCCCC2)c1	2.8	nt	nt	nt
O=C(NC1CCCCC1)c1cccc(COCC(F)(F)F)c1	0.5	1.8	2.7	-18.4
COc1ccccc1C(=O)NNC(=S)NC(=O)c1ccco1	-0.8	nt	nt	nt
CC1c2nc3ccccc3n2C(CC(=O)NC2CC2)C(=O)N1Cc1ccccc1 (stereo unspecified)	-4.8	nt	nt	nt
Cc1[nH]n(-c2nc(-c3ccc(Cl)cc3)cs2)c(=O)c1N=Nc1ccc(O)cc1	19.5	nt	nt	nt
SMILES	E-sel TNF inh	VCAM1 TNFa inh	cytoskel mod	TNFa cytotox
COCCNC(=O)C(c1cccs1)N(Cc1ccccc1)C(=O)Cn1nnc2ccccc21 (stereo unspecified)	14.1	11.4	-3.4	-12.0
COC(=O)c1nnn(-c2ccccc2)c1N	6.3	-18.0	2.1	nt
Brc1ccc(C2=CC(c3cccs3)n3ncnc3N2)cc1 (stereo unspecified)	99.9*	3.7	-1.0	14.9
Cc1ccccc1CS(=O)(=O)c1nnc([C@H](CC(C)C)NC(=O)OC(C)(C)C)o1	98.7*	10.3	24.1	-16.8
COc1ccccc1CCc1nnc(CCC(=O)NC(C)Cc2cccnc2)o1 (stereo unspecified)	-8.9	nt	nt	nt
COc1cccc(/C=N/NC(=O)CSc2nnc(C)n2-c2ccccc2)c1O	-20.9	6.1	-17.3	-8.1
CNC(=O)CN(c1ccc(OC)cc1)S(=O)(=O)c1ccc(F)cc1	-2.6	92.9*	-9.3	-5.7
Cc1ccc(C)c(N(CC(=O)NCCSCc2ccco2)S(C)(=O)=O)c1	62.6*	-7.1	18.0	-20.3
Cc1nonc1OCCn1c([N+](=O)[O-])cnc1C	-17.0	nt	nt	nt
O=C(OCn1ncc(Cl)c(Cl)c1=O)c1ccc(F)cc1	100.0*	11.2	16.6	4.2
CCC(C)(C)NC(=O)Cc1ccc(OC)c(OC)c1	23.0	18.3	-6.1	3.2
CN(C(=S)Nc1ccccc1F)C1(c2ccccc2Cl)CCCCC1=O (stereo unspecified)	nt	0.9	3.6	-25.1
O=C(COC(=O)CCS(=O)(=O)c1ccc(Cl)cc1)NCCc1ccc(Cl)cc1Cl	-15.1	nt	nt	nt
Cc1ccc(C)c(-c2nn(-c3cc(N4CCN(CCO)CC4)ccc3[N+](=O)[O-])c(=O)c3ccccc23)c1	2.7	0.1	2.1	-15.0
O=C(NC(=S)NCc1cccnc1)c1cccc2ccccc12	-10.6	nt	nt	nt
O=C(CS(=O)(=O)c1ccc2ccccc2c1)N1CCCCCC1	-18.6	nt	nt	nt
CC(=O)NC(=S)Nc1ccccc1C(=O)Nc1ccccc1	9.6	nt	nt	nt
CCCCOCCCNC(=O)c1cccs1	5.2	89.5*	35.7	-77.1
COc1ccc(N/C=C/C(=O)c2ccc(C)cc2)c([N+](=O)[O-])c1	65.3*	-5.8	19.2	-7.2
